Measurements as given in PubChem BioAssay (EPA / NIEHS).
Where “and” joins values, the source holds several entries; their conditions need not be identical. Equal values may be shown once. Records with an inconclusive call do not appear. Calls of active or inactive are those of the source. How the source made its calls, unless noted: active means hit-call score of the fitted dose curve at least 0.9, where 1 is the maximum; inactive means score below 0.9.

How the values were obtained:
[1] = read-out: E-selectin (Homo sapiens) (UniProt P16581); assay: BSK_SAg_Eselectin: BioMAP Diversity Plus: SAg Assay for Eselectin Biomarker Activity (AID 2283091); details: primary human HUVEC with PBMC; actives raise or lower the signal
Summary of the method: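 Co-culture: HUVEC + PBMC. Dose compound; 24 h. ELISA for E-selectin. Bidirectional fit vs DMSO.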

[2] = read-out: Monokine induced gamma interferon (MIG), CXCL9 (gene 4283); assay: BSK_SAg_MIG: BioMAP Diversity Plus: SAg Assay for Monokine induced gamma interferon (MIG) Biomarker Activity (AID 2283092); details: primary human HUVEC with PBMC; actives raise or lower the signal
Summary of the method: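 Values reflect bidirectional fitting of ELISA-measured MIG against DMSO vehicle, taken 24 h after dosing of a co-culture of human umbilical vein endothelial cells and peripheral blood mononuclear cells.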

[3] = BSK_SAg_PBMCCytotoxicity: PBMC Cytotoxicity Assessment in the BioMAP Diversity Plus: SAg Assay (AID 2283093); details: primary human HUVEC with PBMC;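 further: fitted both ways against DMSO so a hit may be loss or gain of signal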;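 on AC50: PBMC superantigen activated with SEB plus TSST-1 one hour after compound addition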
Summary of the method: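 PBMC viability by Alamar Blue reduction, fluorescence read at 546/580 nm after 6 h dye exposure. Cells were dosed 1 h before SEB plus TSST-1 activation (20 ng/mL final each), then held 90 h; endothelial/PBMC human co-culture.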

[4] = read-out: Interleukin-8 (IL8), CXCL8 (gene 3576); assay: BSK_SAg_IL8: BioMAP Diversity Plus: SAg Assay for Interleukin-8 (IL8) Biomarker Activity (AID 2283094); details: primary human HUVEC with PBMC; actives raise or lower the signal
Summary of the method: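 Chemicals were dosed onto a human endothelial–PBMC co-culture, and IL-8 was quantified by ELISA after 24 h. Both increases and decreases were fitted relative to DMSO.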

[5] = BSK_SAg_Proliferation: Cell Proliferation Assessment in the BioMAP Diversity Plus: SAg Assay (AID 2283095); details: primary human HUVEC with PBMC;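 further: relative cell number as total protein by SRB absorbance in sub-confluent culture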
Summary of the method: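 Absorbance of sulforhodamine B at 560 nm reports total protein in a human vascular endothelial/PBMC co-culture after 96 h chemical exposure. Gain or loss of signal is fitted in both directions against DMSO.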

[6] = BSK_SAg_SRB: Viability Assessment in the BioMAP Diversity Plus: SAg Assay (AID 2283096); details: primary human HUVEC with PBMC;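 further: cells read one day after compound addition; hits may be either gain or loss of signal compared with DMSO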
Summary of the method: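 Compounds were added to a human vascular co-culture of umbilical vein endothelium and PBMC. After 24 h, parallel cultures were fixed with 10% TCA, stained with 0.1% sulforhodamine B and read at 560 nm. Gain or loss of signal was fitted relative to DMSO.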

[7] = target: human Ephrin type-A Receptor 1 (EphA1), EPHA1 (gene 2041) (UniProt P21709); assay: NVS_ENZ_hEphA1: NovaScreen (NVS) Enzymatic Assay for human Ephrin type-A Receptor 1 (EphA1) (AID 2283158; active means hit-call score of the fitted dose curve at least 0.9, where 1 is the maximum;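 further: activity is signal loss versus DMSO meaning EphA1 kinase inhibition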)
human Ephrin type-A Receptor 1 (EphA1), EPHA1 (gene 2041), sequence (P21709 whole entry, looked up): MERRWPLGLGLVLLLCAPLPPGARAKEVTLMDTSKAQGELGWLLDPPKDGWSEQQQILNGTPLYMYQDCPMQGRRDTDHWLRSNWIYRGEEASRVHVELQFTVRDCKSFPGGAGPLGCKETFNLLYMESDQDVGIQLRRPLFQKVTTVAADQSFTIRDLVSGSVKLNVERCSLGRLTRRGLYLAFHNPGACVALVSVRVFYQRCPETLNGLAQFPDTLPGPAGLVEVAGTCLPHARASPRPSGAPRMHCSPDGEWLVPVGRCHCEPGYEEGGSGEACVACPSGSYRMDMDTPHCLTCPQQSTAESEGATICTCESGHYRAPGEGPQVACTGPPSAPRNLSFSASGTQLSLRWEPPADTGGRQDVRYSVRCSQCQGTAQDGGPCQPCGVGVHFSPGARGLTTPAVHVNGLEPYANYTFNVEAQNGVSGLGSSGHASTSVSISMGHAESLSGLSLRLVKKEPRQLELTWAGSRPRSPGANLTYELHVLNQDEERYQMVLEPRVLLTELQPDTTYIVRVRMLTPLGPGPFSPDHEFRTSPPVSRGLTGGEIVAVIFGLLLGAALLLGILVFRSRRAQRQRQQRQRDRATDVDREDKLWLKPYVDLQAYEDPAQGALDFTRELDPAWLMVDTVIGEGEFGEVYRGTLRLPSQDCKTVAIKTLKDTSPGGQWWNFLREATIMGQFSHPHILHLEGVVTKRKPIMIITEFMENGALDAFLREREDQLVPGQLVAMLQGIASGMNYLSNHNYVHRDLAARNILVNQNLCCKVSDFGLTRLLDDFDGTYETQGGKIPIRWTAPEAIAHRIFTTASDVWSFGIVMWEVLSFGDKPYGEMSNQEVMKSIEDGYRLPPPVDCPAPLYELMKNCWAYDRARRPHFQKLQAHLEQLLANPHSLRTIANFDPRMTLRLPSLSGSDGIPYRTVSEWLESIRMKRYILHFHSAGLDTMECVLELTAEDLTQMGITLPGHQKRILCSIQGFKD
Summary of the method: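 Chemicals first tested in duplicate at 25 uM against recombinant EphA1 with a fluorescent substrate; those passing threshold went to singleton dose-response topping at 50 uM. Activity read 1 h later as mobility-shift fluorescence, loss of signal relative to DMSO.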

[8] = target: human CYP19A1, CYP19A1 (gene 1588) (UniProt P11511); assay: NVS_ADME_hCYP19A1: NovaScreen (NVS) CYP450-related Enzyme Activity (ADME) Assay for human CYP19A1 (AID 2283098; active means hit-call score of the fitted dose curve at least 0.9, where 1 is the maximum;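 on AC50: potency for inhibitors seen as loss of fluorescent enzyme signal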)
human CYP19A1, CYP19A1 (gene 1588), sequence (P11511 whole entry, looked up): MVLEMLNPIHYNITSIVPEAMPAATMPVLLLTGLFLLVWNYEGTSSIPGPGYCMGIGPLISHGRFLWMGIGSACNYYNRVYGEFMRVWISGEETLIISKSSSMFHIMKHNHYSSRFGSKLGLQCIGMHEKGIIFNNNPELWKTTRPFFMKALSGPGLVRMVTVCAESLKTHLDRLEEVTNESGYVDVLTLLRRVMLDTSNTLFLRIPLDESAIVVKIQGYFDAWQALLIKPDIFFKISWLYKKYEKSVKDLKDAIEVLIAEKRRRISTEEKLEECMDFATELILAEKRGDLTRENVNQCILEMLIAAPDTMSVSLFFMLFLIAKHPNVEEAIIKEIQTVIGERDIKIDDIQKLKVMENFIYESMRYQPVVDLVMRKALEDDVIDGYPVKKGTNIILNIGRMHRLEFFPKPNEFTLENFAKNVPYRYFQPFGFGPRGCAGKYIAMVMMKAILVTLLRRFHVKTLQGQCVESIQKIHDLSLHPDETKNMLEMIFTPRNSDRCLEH
Summary of the method: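 Fluorescence intensity read-out; activity taken as signal loss relative to acetonitrile vehicle. Extracted enzyme, specific substrate, no cells, 0.5 h exposure. Duplicate single-point screen at 10 uM, then concentration–response follow-up for actives.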

[9] = target: Cytochrome P450 2C19 (Homo sapiens) (UniProt P33261); assay: NVS_ADME_hCYP2C19: NovaScreen (NVS) CYP450-related Enzyme Activity (ADME) Assay for human CYP2C19 (AID 2283113; active means hit-call score of the fitted dose curve at least 0.9, where 1 is the maximum;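 further: potency for inhibition seen as loss of fluorescent signal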)
Summary of the method: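 Fluorescence intensity was measured 1 hour after chemicals were added to insect-cell-derived recombinant CYP2C19 with fluorogenic substrate. Decreased signal versus acetonitrile control was taken as reduced enzyme activity; initial testing used 10 uM in duplicate.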

[10] = target: human CYP2D6, CYP2D6 (gene 1565) (UniProt P10635); assay: NVS_ADME_hCYP2D6: NovaScreen (NVS) CYP450-related Enzyme Activity (ADME) Assay for human CYP2D6 (AID 2283107; active means hit-call score of the fitted dose curve at least 0.9, where 1 is the maximum)
human CYP2D6, CYP2D6 (gene 1565), sequence (P10635 whole entry, looked up): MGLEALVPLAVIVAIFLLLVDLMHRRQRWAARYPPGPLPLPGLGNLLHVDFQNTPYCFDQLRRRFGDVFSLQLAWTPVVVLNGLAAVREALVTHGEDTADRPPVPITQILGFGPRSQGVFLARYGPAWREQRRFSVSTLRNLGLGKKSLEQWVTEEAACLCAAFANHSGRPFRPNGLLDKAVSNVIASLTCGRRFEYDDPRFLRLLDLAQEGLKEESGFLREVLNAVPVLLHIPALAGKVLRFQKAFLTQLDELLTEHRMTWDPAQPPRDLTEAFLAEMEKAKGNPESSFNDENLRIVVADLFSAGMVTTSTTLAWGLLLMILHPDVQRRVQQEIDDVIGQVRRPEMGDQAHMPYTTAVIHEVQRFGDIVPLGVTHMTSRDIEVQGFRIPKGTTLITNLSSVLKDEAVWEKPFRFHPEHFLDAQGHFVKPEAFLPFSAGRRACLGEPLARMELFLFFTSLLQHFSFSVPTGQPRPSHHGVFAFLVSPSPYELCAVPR
Summary of the method: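 Insect-cell recombinant enzyme + fluorogenic substrate, cell-free; 1 h incubation; fluorescence intensity readout. Acetonitrile = neg. ctrl/baseline. Single-point 10 uM, duplicate; follow-up concentration series.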

[11] = target: human Caspase 5 (CASP5), CASP5 (gene 838) (UniProt P51878); assay: NVS_ENZ_hCASP5: NovaScreen (NVS) Enzymatic Assay for human Caspase 5 (CASP5) (AID 2283137; active means hit-call score of the fitted dose curve at least 0.9, where 1 is the maximum)
Summary of the method: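 Chemicals were first tested in duplicate at 25 uM against recombinant caspase 5 from E. coli. Activity was read by fluorescence intensity 2 hours after dosing. Those passing a preset inhibition threshold were retested in singleton concentration-response up to 50 uM.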

[12] = target: human Beta-secretase (BACE), BACE1 (gene 23621) (UniProt P56817); assay: NVS_ENZ_hBACE: NovaScreen (NVS) Enzymatic Assay for human Beta-secretase (BACE) (AID 2283140; active means hit-call score of the fitted dose curve at least 0.9, where 1 is the maximum;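 further: hits are inhibitors that reduce fluorescent substrate signal versus DMSO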)
human Beta-secretase (BACE), BACE1 (gene 23621), sequence (P56817 whole entry, looked up): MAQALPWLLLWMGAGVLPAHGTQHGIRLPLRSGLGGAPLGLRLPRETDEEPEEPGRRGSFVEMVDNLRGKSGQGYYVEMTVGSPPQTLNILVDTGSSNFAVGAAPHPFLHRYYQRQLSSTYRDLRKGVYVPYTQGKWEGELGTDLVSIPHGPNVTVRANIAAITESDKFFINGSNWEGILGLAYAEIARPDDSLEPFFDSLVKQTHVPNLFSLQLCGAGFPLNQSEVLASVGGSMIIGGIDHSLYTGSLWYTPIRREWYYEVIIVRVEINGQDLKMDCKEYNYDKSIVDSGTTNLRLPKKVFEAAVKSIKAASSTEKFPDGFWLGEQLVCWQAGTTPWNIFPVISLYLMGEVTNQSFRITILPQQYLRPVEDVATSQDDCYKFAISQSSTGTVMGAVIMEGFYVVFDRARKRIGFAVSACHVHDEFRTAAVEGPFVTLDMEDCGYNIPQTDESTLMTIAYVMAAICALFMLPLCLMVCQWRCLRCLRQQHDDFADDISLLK
Summary of the method: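 Fluorescence intensity read-out of protease activity defines this endpoint; signal loss relative to DMSO baseline marks inhibition. Recombinant enzyme from SF9 cells, cell-free format, 1 h exposure. Single-concentration duplicate screen (25 uM) precedes concentration-series follow-up.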

[13] = target: human Dual Specificity Protein Phosphatase 3 (DUSP3), DUSP3 (gene 1845) (UniProt P51452); assay: NVS_ENZ_hDUSP3: NovaScreen (NVS) Enzymatic Assay for human Dual Specificity Protein Phosphatase 3 (DUSP3) (AID 2283152; active means hit-call score of the fitted dose curve at least 0.9, where 1 is the maximum;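 further: phosphatase activity of recombinant human DUSP3 on a fluorogenic substrate without cells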)
human Dual Specificity Protein Phosphatase 3 (DUSP3), DUSP3 (gene 1845), sequence (P51452 whole entry, looked up): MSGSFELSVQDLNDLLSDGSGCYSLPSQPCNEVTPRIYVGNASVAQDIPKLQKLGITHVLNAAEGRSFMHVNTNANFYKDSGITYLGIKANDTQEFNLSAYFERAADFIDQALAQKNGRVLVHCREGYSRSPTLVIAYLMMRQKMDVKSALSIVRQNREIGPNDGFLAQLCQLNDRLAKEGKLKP
Summary of the method: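 Cell-free fluorescence-intensity enzyme activity assay with recombinant protein and substrate; loss of signal fitted relative to DMSO baseline. Primary screen in duplicate at 25 uM, actives then run in concentration series; measured 0 h after dosing.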

[14] = target: Cytochrome P450 3A4 (Homo sapiens) (UniProt P08684); assay: NVS_ADME_hCYP3A4: NovaScreen (NVS) CYP450-related Enzyme Activity (ADME) Assay for human CYP3A4 (AID 2283110; active means hit-call score of the fitted dose curve at least 0.9, where 1 is the maximum)
Cytochrome P450 3A4 (Homo sapiens), sequence (P08684 whole entry, looked up): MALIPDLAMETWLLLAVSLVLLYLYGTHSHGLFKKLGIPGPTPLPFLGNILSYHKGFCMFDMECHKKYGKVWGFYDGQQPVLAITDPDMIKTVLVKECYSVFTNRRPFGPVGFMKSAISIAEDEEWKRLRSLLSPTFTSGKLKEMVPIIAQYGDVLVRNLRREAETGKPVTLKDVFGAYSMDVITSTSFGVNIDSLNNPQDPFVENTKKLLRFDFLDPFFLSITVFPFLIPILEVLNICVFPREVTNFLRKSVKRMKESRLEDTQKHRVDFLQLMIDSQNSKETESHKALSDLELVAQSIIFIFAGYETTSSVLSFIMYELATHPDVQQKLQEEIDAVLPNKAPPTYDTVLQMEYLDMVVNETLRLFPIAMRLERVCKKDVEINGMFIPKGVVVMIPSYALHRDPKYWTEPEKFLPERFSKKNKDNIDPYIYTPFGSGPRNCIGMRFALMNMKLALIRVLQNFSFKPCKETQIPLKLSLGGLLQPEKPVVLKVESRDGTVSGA
Summary of the method: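 Recombinant CYP3A4 from insect cells, fluorescence enzyme read-out, 0.33 h after chemical addition. Acetonitrile = negative control/baseline. Primary HTS: 10 uM in duplicate; actives re-tested in concentration series.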

[15] = target: human Matrix Metalloproteinase-9 (MMP9), MMP9 (gene 4318) (UniProt P14780); assay: NVS_ENZ_hMMP9: NovaScreen (NVS) Enzymatic Assay for human Matrix Metalloproteinase-9 (MMP9) (AID 2283190; active means hit-call score of the fitted dose curve at least 0.9, where 1 is the maximum;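 further: cell-free recombinant MMP9 protease activity read by fluorescent substrate signal; active means inhibition seen as loss of fluorescence signal versus DMSO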)
human Matrix Metalloproteinase-9 (MMP9), MMP9 (gene 4318), sequence (P14780 whole entry, looked up): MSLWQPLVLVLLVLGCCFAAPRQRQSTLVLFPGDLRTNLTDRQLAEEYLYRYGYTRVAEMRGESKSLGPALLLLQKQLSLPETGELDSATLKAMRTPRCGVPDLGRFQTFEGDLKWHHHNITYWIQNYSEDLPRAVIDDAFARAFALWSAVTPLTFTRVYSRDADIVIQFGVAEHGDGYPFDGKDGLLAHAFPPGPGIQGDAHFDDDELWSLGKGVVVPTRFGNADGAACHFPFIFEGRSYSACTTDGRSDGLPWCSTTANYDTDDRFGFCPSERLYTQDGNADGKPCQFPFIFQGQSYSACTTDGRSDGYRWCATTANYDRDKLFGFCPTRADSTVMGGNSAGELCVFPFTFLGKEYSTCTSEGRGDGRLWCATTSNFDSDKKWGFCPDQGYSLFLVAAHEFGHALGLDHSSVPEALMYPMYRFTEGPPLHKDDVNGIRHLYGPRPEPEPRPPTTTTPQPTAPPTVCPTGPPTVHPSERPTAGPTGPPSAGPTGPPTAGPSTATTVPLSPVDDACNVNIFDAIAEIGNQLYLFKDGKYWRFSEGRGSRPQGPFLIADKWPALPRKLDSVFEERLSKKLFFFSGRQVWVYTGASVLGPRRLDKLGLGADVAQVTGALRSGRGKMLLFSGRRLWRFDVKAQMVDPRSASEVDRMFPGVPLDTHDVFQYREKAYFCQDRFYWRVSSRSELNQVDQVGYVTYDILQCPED
Summary of the method: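 Screening concentration 25 uM, duplicate wells, then dose series for confirmation. Cell-free enzymatic reaction measured by fluorescence intensity 1 h post-dosing; decreased signal versus DMSO taken as activity.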

[16] = target: human CYP2C9, CYP2C9 (gene 1559) (UniProt P11712); assay: NVS_ADME_hCYP2C9: NovaScreen (NVS) CYP450-related Enzyme Activity (ADME) Assay for human CYP2C9 (AID 2283108; active means hit-call score of the fitted dose curve at least 0.9, where 1 is the maximum)
human CYP2C9, CYP2C9 (gene 1559), sequence (P11712 whole entry, looked up): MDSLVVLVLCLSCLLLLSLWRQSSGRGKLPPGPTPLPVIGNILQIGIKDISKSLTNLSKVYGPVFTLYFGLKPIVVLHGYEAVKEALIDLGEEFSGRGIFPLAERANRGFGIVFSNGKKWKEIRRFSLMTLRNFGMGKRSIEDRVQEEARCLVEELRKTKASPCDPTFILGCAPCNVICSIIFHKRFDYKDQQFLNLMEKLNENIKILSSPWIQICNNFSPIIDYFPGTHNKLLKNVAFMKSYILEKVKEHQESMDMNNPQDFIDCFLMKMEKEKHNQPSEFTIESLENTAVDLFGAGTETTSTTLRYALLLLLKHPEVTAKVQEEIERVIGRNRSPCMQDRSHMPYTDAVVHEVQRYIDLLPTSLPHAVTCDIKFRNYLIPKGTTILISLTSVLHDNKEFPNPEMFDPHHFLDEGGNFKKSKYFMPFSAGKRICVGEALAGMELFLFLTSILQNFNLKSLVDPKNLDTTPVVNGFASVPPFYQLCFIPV
Summary of the method: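 Recombinant human CYP2C9 expressed in SF9 cells, fluorogenic substrate, fluorescence read 0.75 h after dosing. Chemicals first run in duplicate at 10 uM, with actives followed in concentration series; loss of signal versus acetonitrile baseline.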

Measured: AC50

E-selectin (Homo sapiens), sequence (P16581 whole entry, looked up): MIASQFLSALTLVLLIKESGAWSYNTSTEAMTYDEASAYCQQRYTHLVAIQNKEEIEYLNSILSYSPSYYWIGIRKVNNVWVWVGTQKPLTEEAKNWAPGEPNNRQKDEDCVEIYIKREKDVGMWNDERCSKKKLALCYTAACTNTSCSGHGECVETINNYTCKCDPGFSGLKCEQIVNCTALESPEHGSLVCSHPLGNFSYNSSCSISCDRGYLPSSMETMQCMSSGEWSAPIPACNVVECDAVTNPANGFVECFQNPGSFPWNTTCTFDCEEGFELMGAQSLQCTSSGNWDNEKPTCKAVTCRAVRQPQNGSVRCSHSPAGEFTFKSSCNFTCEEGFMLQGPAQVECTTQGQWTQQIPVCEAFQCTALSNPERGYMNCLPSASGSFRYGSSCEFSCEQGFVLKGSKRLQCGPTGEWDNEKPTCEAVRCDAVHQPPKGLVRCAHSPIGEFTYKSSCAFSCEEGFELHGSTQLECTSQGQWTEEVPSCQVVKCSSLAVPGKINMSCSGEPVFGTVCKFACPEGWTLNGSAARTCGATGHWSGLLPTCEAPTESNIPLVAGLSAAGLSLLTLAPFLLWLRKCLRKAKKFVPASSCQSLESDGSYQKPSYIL

NCC(F)(F)C(F)(F)C(F)(F)C(F)(F)C(F)(F)C(F)(F)C(F)(F)C(F)(F)F
inactive: [1] | [2] | [3] | [4] | [5] | [6]

CCN(CC)c1ccc(N=Nc2ccccc2)cc1
active: [1] 13.8 µM | [3] 20 µM | [4] 29.4 µM | [5] 12.7 µM | [6] 29.5 µM
inactive: [2]

FC(F)(F)C(F)(F)C(F)(F)C(F)(F)C(F)(F)C(F)(F)CC[Si](Cl)(Cl)Cl
inactive: [1] | [2] | [3] | [4] | [5] | [6]

C=CCOC(=O)CC(C)C
inactive: [7]

O=S(=O)(O)CCC(F)(F)C(F)(F)C(F)(F)C(F)(F)F
inactive: [1] | [2] | [3] | [4] | [5] | [6]

CCOC(OCC)OCC
inactive: [8]

Nc1cc([N+](=O)[O-])cc(Cl)c1O
inactive: [1] | [2] | [3] | [4] | [5] | [6]

CN(C(=O)C(F)(F)C(F)(F)C(F)(F)F)[Si](C)(C)C
inactive: [1] | [2] | [3] | [4] | [5] | [6]

c1ccc(C[P+](c2ccccc2)(c2ccccc2)c2ccccc2)cc1
active: [9] 1.87 µM

O=C1c2c(O)ccc(Nc3ccc(CCO)cc3)c2C(=O)c2c([N+](=O)[O-])ccc(O)c21
inactive: [1] | [6]
active: [2] 33.7 µM | [3] 9.47 µM | [4] 0.379 µM | [5] 20 µM | [10] 5 µM | [9] 4.49 µM | [11] 148 nM | [12] 129 nM | [13] 2.37 µM

NC(O)(C(F)(F)F)C(F)(F)F
inactive: [1] | [2] | [3] | [4] | [5] | [6]

O=C=NCc1cccc(CN=C=O)c1
inactive: [1] | [2] | [3] | [4] | [5] | [6]

Cc1cc(O)c(C(C)(C)C)cc1C(C)(C)C
active: [1] 5.34 µM | [2] 10.2 µM | [3] 3.79 µM | [4] 5.33 µM | [5] 3.82 µM | [6] 6.3 µM
inactive: [7]

CC(C)Nc1ccc(NC(C)C)c2c1C(=O)c1ccccc1C2=O
active: [8] 3.18 µM

Cc1ccc(S(=O)(=O)C(I)I)cc1
active: [1] 5.14 µM | [2] 6.86 µM | [3] 1.43 µM | [4] 4.27 µM | [5] 0.866 µM | [6] 5.34 µM

COC(=O)c1ccc(C=O)cc1
active: [14] 7.79 nM

CNS(=O)(=O)C(F)(F)C(F)(F)C(F)(F)C(F)(F)C(F)(F)C(F)(F)C(F)(F)C(F)(F)F
inactive: [1] | [2] | [3] | [4] | [5] | [6]

CCN(CC)c1ccc2c(c1)Oc1cc(N(CC)CC)ccc1C21OC(=O)c2ccccc21
active: [3] 6.68 µM | [4] 10 µM | [5] 10 µM
inactive: [1] | [2] | [6]

CC1=CCC2C(=O)OC(=O)C2C1 (configuration not stated)
inactive: [7]

CCC(C)CO (configuration not stated)
active: [15] 6.58 µM
inactive: [12]

C=C(C)C(=O)OCC(F)(F)C(F)(F)C(F)(F)C(F)F
inactive: [1] | [2] | [3] | [4] | [5] | [6]

CC(C)=CCCC(C)O (configuration not stated)
inactive: [10] | [16]

Cc1cc(=O)[nH]c(C(C)C)n1
active: [7] 9.31 µM

CCN(CCO)S(=O)(=O)C(F)(F)C(F)(F)C(F)(F)C(F)(F)C(F)(F)C(F)(F)C(F)(F)C(F)(F)F
active: [3] 39.9 µM and 22.9 µM | [5] 23.6 µM and 18.6 µM | [6] 30 µM and 27.9 µM
inactive: [1] | [2] | [4]
